Laboratory results taken from PubChem BioAssay (NCI).
The panel holds about 79,000 compounds, 15% with a hit somewhere; the sample as a whole holds those more often. Rule as the data show it: active = growth inhibition above about 70%; inactive = the rest.

Columns and labels:
[1] = NCI Yeast Anticancer Drug Screen. Data for the rad50 strain (AID 155);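 also: 0% = growth of vehicle-only cultures of the same strain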; settings: S. cerevisiae rad50 strain growth inhibition; at 50.0 µM; active compounds read high
Procedure, shortened: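 Compounds were tested on a yeast strain with an engineered DNA damage repair alteration; the reported value is growth inhibition normalised to vehicle treatment.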

[2] = NCI Yeast Anticancer Drug Screen. Data for the mec2-1 strain (AID 157); settings: S. cerevisiae mec2-1 strain, at 50.0 µM, active compounds read high
Procedure, shortened: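 Using mec2-1 yeast: add compound, measure growth, express inhibition versus vehicle-treated cultures.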

[3] = NCI Yeast Anticancer Drug Screen. Data for the sgs1 mgt1 strain (AID 161);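 also: 0% = growth of cultures given vehicle only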; settings: S. cerevisiae sgs1 mgt1 strain, at 50.0 µM, active compounds read high
Procedure, shortened: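 Yeast cells carrying a defined DNA-repair defect were exposed to test compounds. Growth inhibition was measured relative to vehicle-treated controls.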

[4] = NCI Yeast Anticancer Drug Screen. Data for the cln2 rad14 strain (AID 165);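 also: 0% = growth equal to vehicle treated cultures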; settings: S. cerevisiae cln2 rad14 strain, at 50.0 µM, active compounds read high
Procedure, shortened: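 Yeast strain cln2 rad14, bearing defects in cell cycle control and DNA repair, serves as the test system; values reflect growth inhibition compared with vehicle.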

[5] = NCI Yeast Anticancer Drug Screen. Data for the bub3 strain (AID 167); settings: S. cerevisiae bub3 mutant strain, at 50.0 µM, active compounds read high
Procedure, shortened: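 Growth of a checkpoint-deficient yeast mutant is measured after compound exposure. Values represent inhibition relative to vehicle.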

[6] = NCI Yeast Anticancer Drug Screen. Data for the mlh1 rad18 strain (AID 175); settings: S. cerevisiae mlh1 rad18 strain growth inhibition; at 50.0 µM; active compounds read high
Procedure, shortened: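 Steps: expose repair-defective yeast to compound; measure growth; express inhibition against vehicle-treated controls.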

Measured: growth inhibition

COC(=O)/C=C/C(=O)NC(N)=O
inactive: [1] -19.6% | [2] -41.2% | [3] -22.1% | [4] 9.95% | [5] -17.2% | [6] -8.05%

CC(C)OC(C(=O)O)c1ccccc1 (stereo not drawn)
inactive: [1] -18.2% | [2] 2.2% | [3] -3.65% | [4] 11.8% | [5] 1.05% | [6] 0%

CC(CC(=O)c1ccccc1)c1ccccc1 (stereo not drawn)
inactive: [1] -7.9% | [2] -18.4% | [3] -10.7% | [4] -13.7% | [5] -19.4% | [6] 10.2%

NC(=S)N/N=C/c1ccc(N)cc1
inactive: [1] 7.2% | [2] -2.35% | [3] 0.9% | [4] -1.35% | [5] 2.35% | [6] 7.5%

Cc1ccc(C)n1-c1ccsc1C(=O)NNC(=O)CCl
inactive: [1] -13.8% | [2] -17.8% | [3] 2.25% | [4] 22.9% | [5] -14.5% | [6] -3.85%

O=C(Cc1ccc(OCc2ccccc2)cc1)NCc1ccc2c(c1)OCO2
inactive: [1] 3.2% | [2] -5.5% | [3] -1.2% | [4] -10.8% | [5] 17.5% | [6] -9.5%

CC1(C)S(=O)(=O)OCCOS1(=O)=O
inactive: [1] -25.4% | [2] 16.6% | [3] 6.75% | [4] -20.5% | [5] 7.35% | [6] 0.15%

O=c1c2ccccc2c(Br)c(Br)c2ccccc12
inactive: [1] 11.4% | [2] -12.4% | [3] 15.6% | [4] 3.3% | [5] 9.15% | [6] 27.4%

S=C1CCCCCN1
inactive: [1] 47.6% | [2] 17.8% | [3] 42.6% | [4] 9.95% | [5] 30.4% | [6] 30.8%

CCOc1ccc(/C=N/N=C(N)N)cc1OCC
inactive: [1] -31.4% | [2] -18% | [3] -17.6% | [4] -53.4% | [5] -8.4% | [6] -11.9%

Cc1cc(OCCO)cc(C)c1Cl
inactive: [1] -20.9% | [2] -65.8% | [3] -16.4% | [4] 2.35% | [5] -10.5% | [6] -12.3%

C#C[C@H]1CCCCCC1O (stereo partly drawn)
inactive: [1] 13.1% | [2] 2% | [3] -1.35% | [4] 14.4% | [5] -6.75% | [6] 21.9%

Nc1nc(N)c2cc(S(=O)(=O)c3cccc(C(F)(F)F)c3)ccc2n1
inactive: [1] 34% | [2] 24.9% | [3] 7.4% | [4] 11.2% | [5] -15.4% | [6] -59.4%

CC1(C)N=C(N)N=C(N)N1c1cccc(Br)c1
inactive: [1] -14.3% | [2] -14.4% | [3] -13.1% | [4] 7.15% | [5] -0.95% | [6] 2.3%

CNc1nc(NC)c2cn[nH]c2n1
inactive: [1] 17.7% | [2] 2.3% | [3] 20.2% | [4] -9.25% | [5] -3.9% | [6] 16.1%

COC(=O)c1ccccc1N(C)C
inactive: [1] 0.55% | [2] -11.2% | [3] -3.8% | [4] 2.4% | [5] 2.65% | [6] 0.9%

CC(C)=CC(=O)OC(=O)C=C(C)C
inactive: [1] -25.3% | [2] -48.4% | [3] -21.2% | [4] 1.8% | [5] -36.6% | [6] -8.65%

Oc1ccc(N=Nc2ccc(Br)cc2)c(O)c1
inactive: [1] 4.15% | [2] 31.3% | [3] 30.2% | [4] -20.1% | [5] 33.6% | [6] 22.8%

O=C1Cc2cc(O)ccc2O1
inactive: [1] -13.4% | [2] -28.2% | [3] -48.6% | [4] -0.85% | [5] -32% | [6] -8.75%

O=C(O)CCCc1ccccc1
inactive: [1] 5.1% | [2] -6.2% | [3] 2.05% | [4] -7.65% | [5] 6% | [6] 11.3%

CC1OC(Oc2c(-c3ccc(O)c(O)c3)oc3cc(O)cc(O)c3c2=O)C(O)C(O)C1O (stereo not drawn)
inactive: [1] 21.4% | [2] -8.25% | [3] 14.2% | [4] 8.6% | [5] 20.9% | [6] 38.4%

Cc1ccc(/C(C#N)=C/c2ccc3c(c2)OCO3)cc1
inactive: [1] 23.6% | [2] 25.5% | [3] 26.3% | [4] -14.3% | [5] 47.8% | [6] 21.2%

CCOC(=O)c1[nH]c(C)c(C(=O)O)c1C
inactive: [1] -4.45% | [2] -26.3% | [3] 0.2% | [4] -24.9% | [5] -23.8% | [6] -11.2%

CN(C)c1ccc2oc(=O)c3ccccc3c2c1
inactive: [1] 6.05% | [2] 7.55% | [3] 1.55% | [4] -2% | [5] 0.5% | [6] -33%

C=CCc1cc(C(C)=O)cc(OC)c1O
inactive: [1] -16.1% | [2] -6.7% | [3] 5.7% | [4] -16.5% | [5] -34.4% | [6] -19.4%

NC(=O)c1ccc(N=C(N)N=C(N)N)cc1
inactive: [1] 7.3% | [2] -15.6% | [3] -20% | [4] -36.2% | [5] -11.8% | [6] -2.05%

O=C(O)CNC(=O)c1ccccc1
inactive: [1] -46% | [2] -4.45% | [3] -25.6% | [4] -50.1% | [5] -25% | [6] -47.6%

O=C(c1ccc(O)cc1)c1ccc(O)cc1
inactive: [1] 30.4% | [2] -6.6% | [3] 15.2% | [4] -49.1% | [5] -9.15% | [6] 17.2%

CC1=NN(c2ccccc2)C(=O)/C1=C\N1CC(=O)NC1=S
inactive: [1] -50.9% | [2] -46% | [3] -11.3% | [4] 5.45% | [5] -49% | [6] -30.4%

COc1ccc(Oc2c(I)cc(CC(NC(C)=O)C(=O)O)cc2I)cc1 (stereo not drawn)
inactive: [1] 43.1% | [2] 40.5% | [3] 38.7% | [4] 51.5% | [5] 37.4% | [6] 49.7%

O=C(Cc1nc2ccc([N+](=O)[O-])cc2nc1CC(=O)c1cccnc1)c1cccnc1
inactive: [1] 14.3% | [2] 10.5% | [3] -1.35% | [4] 15.2% | [5] -3.85% | [6] 9.6%

CSC[C@H](NC(=O)COc1cccc2cnccc12)C(=O)NC(Cc1ccccc1)C(O)C(=O)N1CSC[C@H]1C(=O)NC(C)(C)C (stereo partly drawn)
inactive: [1] -34.3% | [2] -17.2% | [3] -28.9% | [4] 17.6% | [5] 2.3% | [6] -51.4%

C[C@]12CC[C@@H]3c4ccc(OCC(=O)O)cc4CC[C@H]3[C@@H]1CCC2=O
inactive: [1] 16% | [2] 0.35% | [3] -18.7% | [4] -8% | [5] 5.6% | [6] 2.05%

O=C(Nc1ccccc1C(=O)NCC1CC1)c1cccs1
inactive: [1] -13.1% | [2] -29.9% | [3] 3.4% | [4] 5.35% | [5] 5.9% | [6] -1.6%

COC(=O)c1ccc(C(C)C)cc1
inactive: [1] 2.95% | [2] 11.8% | [3] -1.35% | [4] 16.1% | [5] 0.3% | [6] 4.05%

O=C(c1ccccc1)C1CCC1
inactive: [1] 22.6% | [2] -5.25% | [3] 10.2% | [4] -17.5% | [5] 7.95% | [6] 6.75%

O=[N+]([O-])c1ccc(S(=O)(=O)NN=C2CCCCC2)cc1
inactive: [1] 19.9% | [2] 13.2% | [3] 8.1% | [4] -31% | [5] 8.85% | [6] 37.8%

O=[N+]([O-])c1ccc(-c2ncc(-c3ccc(Br)cc3)o2)cc1
inactive: [1] -0.1% | [2] -3.3% | [3] 21.9% | [4] 11.6% | [5] 17.2% | [6] 3.45%

CCO/C=C1\SC(=S)N(c2cccc(C)c2)C1=O
inactive: [1] 11.1% | [2] 13.7% | [3] 1.25% | [4] 13.2% | [5] 14.9% | [6] 16.9%

CCOC(=O)C1=C(Nc2ccc(Br)cc2)C(=O)N(CC)C1
inactive: [1] 12.7% | [2] 1.2% | [3] 33% | [4] 14.9% | [5] 42.7% | [6] 19.1%

O=c1[nH]c(O)c(/C=C2/C=Nc3ccccc32)[nH]1
inactive: [1] 0.45% | [2] -5.85% | [3] -8.35% | [4] -15.2% | [5] 4.1% | [6] 0.6%

S=C1NCc2cncnc2N1
inactive: [1] -13.7% | [2] -2.05% | [3] -6.9% | [4] -8.7% | [5] 3.85% | [6] 18.8%

O=C1C=C(Nc2ccc([N+](=O)[O-])cc2)c2ccccc2C1=O
inactive: [1] 18.4% | [2] -10.9% | [3] -1.3% | [4] 4.65% | [5] -12.9% | [6] -8.8%
